High-throughput results (PubChem)
MBD2 DNA inh: inhibitors of MBD2 binding to methylated DNA, primary screen, biochemical, TR-FRET, DNA-binding domain, human | MBD2 binding to methylated oligonucleotide | inhibition, % at 4.4 µM | actives 0.31% (n = 370,000) | AID 686964, 2013 | Methyl-CpG-binding domain protein 2 (Homo sapiens), Q9UBB5; in the data active = inhibition above about 13%
Target sequence (Q9UBB5 whole entry, looked up, the tested form may be a part): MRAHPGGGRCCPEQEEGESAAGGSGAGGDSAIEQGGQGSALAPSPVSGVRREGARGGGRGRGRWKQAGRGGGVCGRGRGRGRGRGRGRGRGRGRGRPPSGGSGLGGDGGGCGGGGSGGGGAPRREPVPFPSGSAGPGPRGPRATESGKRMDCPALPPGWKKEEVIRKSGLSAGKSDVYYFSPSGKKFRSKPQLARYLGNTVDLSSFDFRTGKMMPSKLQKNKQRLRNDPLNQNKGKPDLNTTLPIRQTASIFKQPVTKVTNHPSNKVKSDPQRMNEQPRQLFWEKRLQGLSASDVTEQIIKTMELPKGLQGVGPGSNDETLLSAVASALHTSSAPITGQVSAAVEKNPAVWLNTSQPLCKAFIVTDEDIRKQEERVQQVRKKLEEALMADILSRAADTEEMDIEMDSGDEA
PLC-gamma1 inh: PLC-gamma1 enzyme inhibitors, primary screen, biochemical, fluorescence, purified enzyme. 1-phosphatidylinositol 4,5-bisphosphate phosphodiesterase gamma-1 (Homo sapiens), P19174. fluorogenic substrate. inhibition, % at 12.2 µM. actives 0.84% (n = 370,000); in the data active = inhibition above about 9.5%
LEDGF integ inh: blockers of LEDGF/p75-dependent integrase strand transfer – biochemical, TR-FRET, high throughput, primary screen; TR-FRET IN-LEDGF/p75 DNA integration, Eu/Cy5; inhibition, % at 3.7 µM; actives 0.64% (n = 370,000); AID 743269, 2014;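 active = inhibition above the screen-wide mean plus 3 SD, cut at about 13% in these data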;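 note: signal is the Cy5 over europium emission ratio at 671 and 618 nm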
UHRF1 binding: UHRF1 methylated DNA binding inhibitors, primary screen, counter-screen for MBD2 inhibitor project, biochemical, TR-FRET, human UHRF1, single concentration; UHRF1 binding to methylated oligo; actives 0.75% (n = 370,000); inhibition, % at 4.4 µM; E3 ubiquitin-protein ligase UHRF1 (Homo sapiens), Q96T88; in the data active = inhibition above about 21%;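 note: UHRF1 SRA domain binding a hemimethylated CpG hairpin DNA probe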
PLCb3 inh: human PLC-beta3 inhibitors, primary screen, biochemical, fluorescence; actives 0.18% (n = 370,000); AID 720704, 2013; Purified PLC-beta3, fluorogenic substrate; inhibition, % at 12.2 µM; in the data active = inhibition above about 11%
Hits are given with their value; – = inactive. Sampled rows, rich in hits. Any-hit rate of the full collection: about 2.4%.

SMILES	MBD2 DNA inh	PLC-gamma1 inh	LEDGF integ inh	UHRF1 binding	PLCb3 inh
COc1ccccc1NC(=S)OC1CCC12CCC(c1ccccc1)CC2 (stereo not drawn)	–	–	–	–	–
Cc1ccc2nc(-c3ccccc3)c(CN3CCSCC3)n2c1	–	–	–	–	–
O=C(NCC1CCCO1)C1CCN(C2CCN(CCCC3CCCC3)CC2)CC1 (stereo not drawn)	–	–	–	23	–
COC(=O)C1SCC2C(=O)N(Cc3ccc(F)cc3)CC(=O)N21 (stereo not drawn)	–	–	–	21	–
CC1=C(C(=O)N2CCOCC2)CC(CC(=O)NC2CCCCC2)C(=O)N1Cc1ccccc1 (stereo not drawn)	–	–	–	22	–
O=C(CSc1nc2c(c(C(F)(F)F)n1)CCc1ccccc1-2)NCc1ccccc1	–	–	–	–	–
CCOC(=O)N1CCC(NC(=O)c2cc(C(=O)NCc3ccc(F)cc3)ccc2CO)CC1	–	–	–	23	–
COC(=O)c1cc(-c2cccc(OC(F)(F)F)c2)c(=O)n2c1CCC2	–	–	–	–	–
O=C(O)c1c2c(nc3ccccc13)/C(=C/c1ccc(O)cc1)CC2	–	–	–	37	–
NC(=O)N[C@@H](Cc1c[nH]c2ccccc12)C(=O)OCC(=O)N1CCCCC1	–	–	–	24	–
O=C1C=C(c2ccc(-c3ccccc3)cc2)C[C@@H](c2ccc(F)cc2)C1	–	–	–	–	–
COc1ccc(/C=C/C(=O)Nc2ccc(NC(C)=O)cc2)cc1S(=O)(=O)N1CCOCC1	–	–	–	32.2	–
CCCCCCCCNS(=O)(=O)/C=C/c1ccccc1CNC(=O)OC(C)(C)C	–	–	–	–	–
COc1cccc(Cn2cc(COC(=O)NCC(C)C)nn2)c1	–	–	–	–	–
CN[C@H]1C[C@H]2c3[nH]c4c(-c5ccc6c(c5)OCO6)cccc4c3CCN2C[C@H]1[C@H](C)O	–	–	–	–	–
COCC(=O)N(C)[C@H]1C[C@H]2c3[nH]c4c(-c5ccc6c(c5)OCO6)cccc4c3CCN2C(=O)[C@H]1[C@H](C)O	–	–	–	–	–
COc1ccc(S(=O)(=O)Nc2cccc3c2O[C@H](CN(C)C(=O)Nc2ccc(C(F)(F)F)cc2)[C@@H](C)CN([C@H](C)CO)C3=O)cc1	–	9.9	–	–	–
CC1=NN(c2cccc(F)c2)C(=O)/C1=C/c1ccc(N(C)C)cc1	–	–	–	–	–
COC(=O)c1ccc2nc(-c3ccco3)c(Cc3cccc(Cl)c3)n2c1	–	–	–	22	–
COC(=O)[C@]12C[C@H](CC(=O)NCc3ccc(OC)c(OC)c3)C(=O)N(Cc3cccc4ccccc34)C1=C[C@H](C(C)(C)C)O[C@@H]2C	–	–	–	–	–
O=C(c1ccc(C(F)(F)F)cc1)N1CCC(=O)N(C(COCc2ccccc2)Cc2ccccc2)CC1 (stereo not drawn)	–	–	–	40	–
COc1ccc(Cn2cc(CN3[C@H](C)COc4cc(Br)ccc4S3(=O)=O)nn2)cc1	–	–	–	–	–
CCOC(=O)c1sc(Nc2ccccc2Cl)nc1C	–	–	–	27	–
O=C(NC1CCCC1)C(=O)N(Cc1cccnc1)C(C(=O)NCC1CCCO1)c1ccco1 (stereo not drawn)	–	–	–	26	–
COc1ccc(C)cc1NC(=O)NC1CCN(Cc2ccccc2)CC1	–	–	–	–	–
SMILES	MBD2 DNA inh	PLC-gamma1 inh	LEDGF integ inh	UHRF1 binding	PLCb3 inh
O=C(O)CCCNS(=O)(=O)Cc1ccccc1	–	–	–	–	–
CC(=O)N1CCN(C(=O)c2cc(C)oc2C)CC1	–	–	–	–	–
CCOc1cc(NC(=S)NCC2CCCO2)c(OCC)cc1NC(=O)c1ccccc1C (stereo not drawn)	–	–	–	47	–
C=CCN(CC#Cc1ccccc1)Cc1ccc(OC)cc1	–	–	–	–	–
O=C1CCC2(CCCCC2)N1CCCO	–	–	–	–	–
O=C(O)C1Nc2c(O)cc(Cl)c([N+](=O)[O-])c2C2C=CCC12 (stereo not drawn)	63	31	72	93	–
CCN(CC)C(=S)NC(=O)c1cccnc1	–	–	–	–	–
COc1ccc(OC)c(C2=C[N+](=O)C(C)(C)C(C)(C)N2[O-])c1	–	–	–	–	–
N/C(=N\OC(=O)/C=C/c1ccccc1Cl)c1ccccn1	–	–	–	–	–
CSc1ccccc1C(=O)NCc1ccccc1C	–	–	–	22	–
O=C(O)C1=C(C(=O)O)C2C=CC1C2	–	–	–	33	–
COc1ccc(CN(C(=O)c2cccs2)c2ccccc2C(=O)O)cc1	–	–	–	–	–
COc1cccc(CN2CCN(S(=O)(=O)c3ccc(Br)cc3)CC2)c1	–	–	–	–	–
Cc1ccc(-c2csc3nc4ccc(C(=O)NCCO)cc4c(=O)n23)cc1	–	–	–	–	–
Cc1cccc(NC(=S)N(CCCN2CCOCC2)Cc2cn(C)c3ccccc23)c1	–	–	–	41.8	–
Cc1ccnc(-n2c(C)cc(C=O)c2C)c1	–	–	–	23	–
O=C(c1ccc(Cl)c(Cl)c1)N1CCC(=O)N(C(COCc2ccc(Cl)cc2)Cc2ccccc2)CC1 (stereo not drawn)	–	12	–	–	–
COC(=O)c1ccc2nc(-c3ccco3)c(Cc3ccccc3)n2c1	–	–	–	22	–
COc1ccc(OCCSc2nc3ccccc3n2CCC(=O)O)cc1	–	–	–	–	–
Cc1ccc(S(=O)(=O)NCc2ccccn2)cc1C	–	–	–	23	–
CCCN(C(=O)CSc1nnnn1C)C1CCS(=O)(=O)C1 (stereo not drawn)	–	–	–	22	–
O=C(CC1Sc2ccccc2NC1=O)NCc1ccc(Cl)cc1 (stereo not drawn)	–	–	–	28	–
CN(C(=O)CNC(=O)c1ccccc1OCC(=O)Nc1ccc(Br)cc1)c1ccccc1	–	–	–	–	–
